Pf growth 96h = inhibits malaria parasite growth, 96 h. AID 504834. Potency, µM (titrated, usually from 28.7 µM), for inactives: at the highest dose activity change, negative = inhibition, hits mostly inhibitors. 320,000 tested, 6.9% active. P. falciparum luciferase reporter growth, 96 h; note: % is set by controls: 0 for no effect and ±100 for the full control effect
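Readout is luminescence from an integrated firefly luciferase in P. falciparum. Red cells, 2% hematocrit and 0.05% parasitemia final, were cultured with compound through two parasite generations (96 hours) at 37 C, 5% CO2.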
AMA1-RON2 inh = AMA1-RON2 (P. falciparum) interaction inhibition. AlphaScreen AMA1-biotinylated RON2 peptide binding. Potency, µM (series often up to 58.2 µM), inactives show top-dose activity change, negative = inhibition, most hits filed as inhibitors. 360,000 tested, 0.2% active. AID 720542;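 note: 0% = vehicle wells and -100% = peptide control; nearly all actives have a fitted effect of over 45% in size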
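AMA1 (3D7) with his tag at 25 nM final met compounds first, then biotinylated RON2 peptide at 25 nM; detection used donor plus acceptor beads, 10 µg/mL apiece, read by AlphaScreen after 30 min at room temperature.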
HCV inhibitor = HCV inhibition | Huh7.5.1 HCVcc-Cre infection, luciferase reporter, 44 h | Potency, µM (series often up to 41.8 µM), for inactives: top-dose activity change, negative = inhibition, usual class: inhibitors | 340,000 tested, 3.4% active; note: % is set by controls: 0 for no effect and ±100 for the full control effect
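Luciferase read-out (15 sec integration) after a 15 min room-temperature substrate step quantifies HCVcc-Cre infection. Cells, 1,000 per well, had compound added 4 h post-plating, then virus at ~0.5 moi, and were cultured 44 h.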
Pf growth 48h = inhibits P. falciparum growth in the first generation, 48 h; Potency, µM (doses to about 28.7 µM), for the others: at the top dose activity change, negative = inhibition, usual class: inhibitors; P. falciparum luciferase growth in erythrocytes, 48 h; 310,000 tested, 5.9% active; AID 504832; note: % is set by controls: 0 for no effect and ±100 for the full control effect
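In quantitative HTS format, infected erythrocytes bearing luciferase-reporter parasites were treated for a single generation at 37 C. Luminescence after adding detection reagent served as the growth measure.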
NS1 inh = influenza NS1 inhibition; 270,000 tested, 0.4% active; Potency, µM (doses to about 46.1 µM), for inactives: top-dose activity, positive = more growth; AID 2326; calls by dose curve; note: actives are rising curves; nearly all actives have a fitted effect of over 50% in size
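OD600 was taken as the measure of yeast growth restored by compound in an NS1-expressing S. cerevisiae strain. Cells had been washed out of glucose medium and diluted 1:100 into galactose -URA medium, pH 6.0.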
SARS PLpro yeast = blocks SARS-CoV papain-like protease in a yeast assay; S. cerevisiae expressing SARS-CoV PLpro, growth rescue; Potency, µM (titrated, usually from 32.9 µM), without a hit: top-dose activity, positive = growth rescue, most hits filed as activators; 330,000 tested, 0.19% active; AID 485353; calls by dose curve; note: 0% is about no effect; nearly all actives have a fitted effect of over 55% in size
Active calls of the source: *; ? = inconclusive; nt = not tested or not shown; [ ] = dose if it differs, or a comment. Hits are enriched below; roughly 12% of the tested compounds scored in any of these assays. Unless noted, calls come from the whole dose curve; as a rule, active = well fitted curve in the direction sought with a large enough effect; inconclusive = small, poorly fitted or top-dose-only effect, or another doubt; inactive = no such curve, though single readings can be large; an effect the other way counts as inactive or inconclusive. Potency is the fitted concentration of half-maximal effect.

SMILES | Pf growth 96h | AMA1-RON2 inh | HCV inhibitor | Pf growth 48h | NS1 inh | SARS PLpro yeast
O=C(Nc1ccc(Cl)cc1)N1CCC(c2nc(-c3ccccc3Cl)no2)CC1 | nt | 2% | 7.1µM* | 1.9µM* | -103% | -8%
COc1ccccc1Nc1nc(N)nc(CSC(=S)N2CCCCC2C)n1 (stereo unspecified) | ? | 9%[2.32 µM] | ? | ? | -7% | 13µM*
CC(=O)Nc1ccccc1Nc1cc(C#N)c(C#N)cc1[N+](=O)[O-] | 7.4µM* | 10% | ? | ? | -5% | 3%
CCN(CC)CCNC(=O)C1c2cc(OC)c(OC)cc2C(=O)N(C)C1c1cccs1 (stereo unspecified) | ? | 9% | -12% | 17% | nt | -3%
COc1ccccc1NC(=O)c1ccc(NC(=O)CNC(=O)c2ccc(OC)c(OC)c2)cc1 | ? | 2% | -26% | ? | 1% | 0%
CC1(C)C2(C#N)C(=O)NC(=O)C12C#N (stereo unspecified) | nt | -10% | 7% | nt | nt | nt
Cn1cnc(S(=O)(=O)N2CCCCC2c2cc(C(=O)Nc3ccc(F)c(Cl)c3)no2)c1 (stereo unspecified) | nt | 0% | nt | nt | nt | nt
Oc1ccc(Br)cc1/C=N/NC(=S)NCCc1ccccc1 | 2.3µM* | 30% | 10µM* | 4.7µM* | 26% | -10%
O=C(Nc1ccc(Oc2ccc3ccccc3c2)cc1)c1ccco1 | nt | -1% | ? | 2.1µM* | -146% | -23%
COc1ccc(COc2cc(-c3cccc(OC)c3)nc3ccc(NC(=O)c4ccc(Cl)cc4)cc23)cc1 | 3.7µM* | 3% | 6%[8.37 µM] | 2.1µM* | 21% | 4%
CCCCC(=O)Nc1cccc(NC(=O)c2cccc(Br)c2)c1 | 61%[5.75 µM] | -10% | 11µM* | 9% | nt | -1%
COc1cc(/C=N/NC(N)=O)ccc1OC(=O)c1ccc(C)cc1 | 33% | nt | nt | 1% | 2% | 0%
O=C(O)CCN1CCc2ccccc2C1c1ccncc1 (stereo unspecified) | 32% | 0% | 5% | 33% | -5% | 3%
CC(C)c1ccc(N2C(=O)CC(NNC(=O)c3cccnc3)C2=O)cc1 (stereo unspecified) | 74% | 2% | -3% | 46% | 5% | -1%
C/C(=N\NC(=O)c1cccc(Cl)c1)c1cccc(NC(=O)c2ccco2)c1 | 12µM* | -5% | ? | ? | -12% | -7%
COC(=O)[C@H](Cc1ccccc1)NC(=O)[C@@H](N)CC(=O)O | 34% | 26% | 0.56µM* | 7% | nt | nt
COc1ccc(CN2CCNCC2)c(OC)c1OC | -22% | -18% | ? | -65% | -2% | -7%
CCOC(=O)NC(=O)c1cn(Nc2ccccc2)c(=O)[nH]c1=O | 0% | 6% | 20% | 42% | 1% | 0%
CCS(=O)(=O)n1nc(-c2ccc(Cl)cc2)nc1SCc1ccccc1 | 117% | 6% | -6% | 188% | 0% | -82%
Cc1ccc(C2c3c(oc4cc(C)c(C)cc4c3=O)C(=O)N2CCCN2CCOCC2)cc1 (stereo unspecified) | ? | 5% | -4% | 5.2µM* | -19% | -4%
Cc1onc(-c2ccccc2)c1C(O)c1ccc(F)cc1 (stereo unspecified) | -34% | 12% | 10% | -38% | 1% | 1%
COc1ccc([N+](=O)[O-])c(OC)c1C(=O)Nc1ccc(F)cc1F | 74% | 10% | 1% | 18% | 3% | 0%
COc1cccc(C2c3[nH]c4ccccc4c3CCN2C(=O)c2ccccc2F)c1OC (stereo unspecified) | ? | ? | -12% | 9.3µM* | -48% | -2%
CCCOc1ccc(C(=O)N/N=C/c2c[nH]c3ccc(Br)cc23)cc1 | ? | 0% | 13µM* | 14% | -1% | -2%
Cc1ccc(S(=O)(=O)Nc2ccc3nc(C)sc3c2)cc1 | 47% | 1% | ? | ? | -6% | -6%
SMILES | Pf growth 96h | AMA1-RON2 inh | HCV inhibitor | Pf growth 48h | NS1 inh | SARS PLpro yeast
COc1ccccc1N=Nc1nc(-c2ccccc2)c(-c2ccccc2)[nH]1 | 2.3µM* | 35µM* | 11µM* | 13% | -8% | 1%
Cc1ccc2c(c1)C(c1ccccc1)N(C(=O)c1cccc([N+](=O)[O-])c1)CC(=O)N2 (stereo unspecified) | -7% | -15% | -17% | ? | 1% | 0%
Cc1oc(-c2ccc(Cl)cc2)nc1CN1CCCC(C(=O)NC2CC2)C1 (stereo unspecified) | ? | -3% | ? | 0% | -5% | -2%
CCCCNC(=O)CSc1nc2ccc(Nc3nc(N4CCOCC4)nc(N4CCOCC4)n3)cc2s1 | 8.3µM* | 9% | ? | ? | 13% | 1%
CCN(C(=O)c1ccc(S(=O)(=O)N2CCCCC2)cc1)C1CCS(=O)(=O)C1 (stereo unspecified) | -2% | -5% | -1%[8.37 µM] | -5% | nt | 8%
COc1cc(/C=N/NC(=O)c2cc(-c3cccn3C)n[nH]2)cc(OC)c1OC | 23% | 13% | -6% | 6.6µM* | 9% | 7%
CCOc1c(Cl)cc(CNCC(O)c2ccccc2)cc1OC (stereo unspecified) | 31% | -6% | -28% | 4.1µM* | nt | 1%
Nc1ccc2oc(-c3cc(Br)ccc3Cl)nc2c1 | nt | 23% | ? | 58% | 15% | -5%
O=C(NCc1cccs1)C1CCC(CNS(=O)(=O)c2ccc(Br)s2)CC1 (stereo unspecified) | 7.4µM* | 6% | -23% | nt | 5% | 2%
Oc1ccccc1-c1cc(-c2ccco2)[nH]n1 | -10% | 33% | ? | nt | -9% | -37%
CN(C)S(=O)(=O)c1cccc(NC(=O)COC(=O)CNC(=O)c2ccccc2F)c1 | 29% | -5% | 18% | 14% | -6% | 0%
CSc1cccc(-c2nnc(NC(=O)c3cccc(N4C(=O)CCC4=O)c3)o2)c1 | -1% | 61% | -13% | 3% | nt | 3%
COc1ccc(NC(=O)C2CCCN(S(=O)(=O)c3ccc4c(c3)oc(=O)n4C)C2)cc1OC (stereo unspecified) | ? | -1% | 9% | nt | -7% | 1%
COc1ccc2[nH]c(=O)c(CN(C(=O)c3cccnc3)c3ccccc3C)cc2c1 | 1% | 6% | 8% | 1% | -8% | -1%
CCCCCn1c(N2CCN(Cc3ccccc3)CC2)nc2c1c(=O)[nH]c(=O)n2C | ? | 23% | 10µM* | 12µM* | -22% | 6%
CC(=O)c1ccc(Oc2cc(C)nc(NCc3ccccc3)n2)cc1 | ? | 2% | 13µM* | ? | 2% | 10%
Cc1ccccc1CN1CCN(C(=O)c2cccc3ccccc23)CC1 | 0% | 25µM* | -7% | 12µM* | -31% | 2%
O=C(OCc1cn([C@@H]2C[C@H](c3ccccc3)N(C(=O)C3CCCCC3)C[C@H]2O)nn1)c1ccccc1 | nt | -1% | nt | nt | nt | nt
COc1cccc(/C=N/NC(=O)c2ccc(CN3c4cccc5cccc(c45)S3(=O)=O)cc2)c1 | 10µM* | -15% | -22% | -16% | 24% | -5%
COc1cccc(S(=O)(=O)NCc2ccc(C(=O)N3CCN(Cc4ccccc4)CC3)cc2)c1 | ? | -11% | 10µM* | -18% | -18% | -6%
Cc1nc(N2CCCCCC2)c2ccccc2n1 | ? | 5% | 10µM* | -21% | -7% | ?

Compound activity deposited in PubChem by National Center for Advancing Translational Sciences (NCATS).
